# Test results taken from PubChem BioAssay (NCI).
# Compounds without any hit were thinned out: in the full panel of roughly 79,000, 15% have a hit. Unmarked numbers belong to inactive results. Activity calls are given as the source filed them. Cut-off read from the data, not from the text of the source: active = growth inhibition above about 70%; inactive = the rest.
# How the values were obtained:
# [1] = NCI Yeast Anticancer Drug Screen. Data for the wt1 strain (AID 149);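 note: 0% = growth of vehicle-treated wt1 cultures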; conditions: S. cerevisiae wt1 strain (SPY 50644) growth inhibition, hits give high values
# Method in brief: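 wt1 yeast, compound-treated; % growth inhibition vs vehicle control.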
# [2] = NCI Yeast Anticancer Drug Screen. Data for the rad50EPP+ strain (AID 151);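 note: 0% = growth of vehicle-treated control cultures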; conditions: S. cerevisiae rad50 mutant strain, hits give high values
# Method in brief: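 Genetically defined yeast (rad50EPP+, DNA damage repair alteration) is grown with compound, and inhibition of growth is expressed relative to vehicle-treated controls.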
# [3] = NCI Yeast Anticancer Drug Screen. Data for the mgt1 strain (AID 153); conditions: S. cerevisiae mgt1 mutant growth inhibition, hits give high values
# Method in brief: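 In the mgt1 strain, test compounds were added and growth inhibition was determined relative to vehicle-treated controls.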
# [4] = NCI Yeast Anticancer Drug Screen. Data for the rad50 strain (AID 155);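 note: 0% = growth of vehicle-only cultures of the same strain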; conditions: S. cerevisiae rad50 strain growth inhibition, hits give high values
# Method in brief: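 Genetically altered yeast (DNA repair pathway); compound treatment; growth inhibition vs vehicle ctrl.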
# [5] = NCI Yeast Anticancer Drug Screen. Data for the mec2-1 strain (AID 157); conditions: S. cerevisiae mec2-1 strain, hits give high values
# Method in brief: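 Each compound was tested on mec2-1 yeast, a strain altered in DNA damage repair or cell cycle control. Growth inhibition is reported relative to vehicle.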
# [6] = NCI Yeast Anticancer Drug Screen. Data for the rad14 strain (AID 159);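 note: 0% = growth of vehicle-treated control cultures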; conditions: S. cerevisiae rad14 strain growth inhibition, hits give high values
# Method in brief: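 Test compounds were applied to a repair-deficient yeast strain. Its growth was then compared with that of cultures given vehicle alone, and inhibition was expressed relative to those controls.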
# [7] = NCI Yeast Anticancer Drug Screen. Data for the sgs1 mgt1 strain (AID 161);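 note: 0% = growth of cultures given vehicle only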; conditions: S. cerevisiae sgs1 mgt1 strain, hits give high values
# Method in brief: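 Inhibition of yeast growth, normalised to vehicle-treated controls, is reported for a strain bearing genetic alterations in DNA damage repair.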
# [8] = NCI Yeast Anticancer Drug Screen. Data for the cln2 rad14 strain (AID 165);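 note: 0% = growth equal to vehicle treated cultures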; conditions: S. cerevisiae cln2 rad14 strain, hits give high values
# Method in brief: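 Test compounds were added to cln2 rad14 yeast cultures; inhibition of growth was then determined by comparison with vehicle treatment.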
# [9] = NCI Yeast Anticancer Drug Screen. Data for the bub3 strain (AID 167); conditions: S. cerevisiae bub3 mutant strain, hits give high values
# Method in brief: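 Yeast carrying a defined mutation is treated with each compound, and growth is compared with that of vehicle-exposed cells to give inhibition.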
# [10] = NCI Yeast Anticancer Drug Screen. Data for the wt2 strain (AID 169);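 note: 0% = growth of vehicle-treated yeast cultures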; conditions: S. cerevisiae wt2 strain growth inhibition, hits give high values
# Method in brief: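 The panel's yeast strains carry defined changes in DNA repair or cell cycle genes. Each strain is grown with compound, and growth loss is scored relative to vehicle.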
# [11] = NCI Yeast Anticancer Drug Screen. Data for the mlh1 strain (AID 171);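 note: 0% = growth of vehicle-treated control cultures of the same strain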; conditions: S. cerevisiae mlh1 strain growth inhibition, hits give high values
# Method in brief: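 Inhibition values reflect reduced yeast growth in the presence of compound, referenced to vehicle controls, using a strain chosen for its alteration in DNA repair or cell cycle control.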
# [12] = NCI Yeast Anticancer Drug Screen. Data for the sgs1 strain (AID 173);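 note: 0% = growth of vehicle-only control cultures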; conditions: S. cerevisiae sgs1 mutant, hits give high values
# Method in brief: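 Vehicle-treated cultures served as reference for growth inhibition of a yeast strain altered in DNA damage repair or cell cycle control after compound exposure.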
# [13] = NCI Yeast Anticancer Drug Screen. Data for the mlh1 rad18 strain (AID 175); conditions: S. cerevisiae mlh1 rad18 strain growth inhibition, hits give high values
# Method in brief: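 Inhibition values reflect reduced growth of mutant yeast versus vehicle-treated controls following compound exposure; the mutations affect DNA damage repair.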
# [14] = NCI Yeast Anticancer Drug Screen. Data for the CLN2oe strain (AID 163);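 note: 0% = growth of vehicle-only control cultures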; conditions: S. cerevisiae CLN2oe strain, hits give high values
# Method in brief: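 First, the altered yeast strain was treated with each compound; second, its growth was measured; finally, inhibition was derived by comparison with vehicle controls.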
# [15] = NCI Yeast Anticancer Drug Screen. Data for the rad18 strain (AID 177); conditions: S. cerevisiae rad18 mutant growth inhibition, hits give high values
# Method in brief: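 Steps: expose repair-mutant yeast to compound; measure growth; express as inhibition relative to vehicle control.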
# [16] = at 5.0 µM (retest, dose inferred, filed as 0.5)
# [17] = at 50.0 µM (retest, dose inferred, filed as 5.0)
smiles,measurement,setting,value
CSc1ccc2c(c1)C(N1CCN(C)CC1)Cc1ccccc1S2 (stereo unspecified),growth inhibition,[1]; at 1.2 µM,-58%
same,growth inhibition,[1]; at 3.7 µM,-61%
same,growth inhibition,[1]; at 11.0 µM,-57%
same,growth inhibition,[1]; at 33.0 µM,-6%
same,growth inhibition,[1]; at 100.0 µM,99% (active)
same,growth inhibition,[2]; at 1.2 µM,-27%
same,growth inhibition,[2]; at 3.7 µM,-45%
same,growth inhibition,[2]; at 11.0 µM,-37%
same,growth inhibition,[2]; at 33.0 µM,-4%
same,growth inhibition,[2]; at 100.0 µM,91% (active)
same,growth inhibition,[3]; at 1.2 µM,-33%
same,growth inhibition,[3]; at 3.7 µM,-31%
same,growth inhibition,[3]; at 11.0 µM,-49%
same,growth inhibition,[3]; at 33.0 µM,74% (active)
same,growth inhibition,[3]; at 100.0 µM,99% (active)
same,growth inhibition,[4]; at 1.2 µM,-34%
same,growth inhibition,[4]; at 3.7 µM,-47%
same,growth inhibition,[4]; [16],28%
same,growth inhibition,[4]; at 11.0 µM,-25%
same,growth inhibition,[4]; at 33.0 µM,76% (active)
same,growth inhibition,[4]; [17],67%
same,growth inhibition,[4]; at 50.0 µM,88.1% (active)
same,growth inhibition,[4]; at 100.0 µM,98% (active)
same,growth inhibition,[5]; at 1.2 µM,-75%
same,growth inhibition,[5]; at 3.7 µM,-83%
same,growth inhibition,[5]; [16],15%
same,growth inhibition,[5]; at 11.0 µM,-4%
same,growth inhibition,[5]; at 33.0 µM,83% (active)
same,growth inhibition,[5]; [17],78% (active)
same,growth inhibition,[5]; at 50.0 µM,78.6% (active)
same,growth inhibition,[5]; at 100.0 µM,99% (active)
same,growth inhibition,[6]; at 1.2 µM,-55%
same,growth inhibition,[6]; at 3.7 µM,-36%
same,growth inhibition,[6]; at 11.0 µM,5%
same,growth inhibition,[6]; at 33.0 µM,98% (active)
same,growth inhibition,[6]; at 100.0 µM,99% (active)
same,growth inhibition,[7]; [16],98% (active)
same,growth inhibition,[7]; [17],86% (active)
same,growth inhibition,[7]; at 50.0 µM,84.2% (active)
same,growth inhibition,[8]; [16],91% (active)
same,growth inhibition,[8]; [17],88% (active)
same,growth inhibition,[8]; at 50.0 µM,76% (active)
same,growth inhibition,[9]; at 1.2 µM,-68%
same,growth inhibition,[9]; at 3.7 µM,-46%
same,growth inhibition,[9]; [16],98% (active)
same,growth inhibition,[9]; at 11.0 µM,14%
same,growth inhibition,[9]; at 33.0 µM,91% (active)
same,growth inhibition,[9]; [17],86% (active)
same,growth inhibition,[9]; at 50.0 µM,81.7% (active)
same,growth inhibition,[9]; at 100.0 µM,98% (active)
same,growth inhibition,[10]; at 1.2 µM,-59%
same,growth inhibition,[10]; at 3.7 µM,-35%
same,growth inhibition,[10]; at 11.0 µM,-46%
same,growth inhibition,[10]; at 33.0 µM,6%
same,growth inhibition,[10]; at 100.0 µM,99% (active)
same,growth inhibition,[11]; at 1.2 µM,-67%
same,growth inhibition,[11]; at 3.7 µM,-68%
same,growth inhibition,[11]; at 11.0 µM,-37%
same,growth inhibition,[11]; at 33.0 µM,88% (active)
same,growth inhibition,[11]; at 100.0 µM,98% (active)
same,growth inhibition,[12]; at 1.2 µM,-34%
same,growth inhibition,[12]; at 3.7 µM,-84%
same,growth inhibition,[12]; at 11.0 µM,-27%
same,growth inhibition,[12]; at 33.0 µM,70% (active)
same,growth inhibition,[12]; at 100.0 µM,98% (active)
same,growth inhibition,[13]; [16],35%
same,growth inhibition,[13]; [17],89% (active)
same,growth inhibition,[13]; at 50.0 µM,92.8% (active)
O=C(Nn1c(-c2ccccc2)nc2ccccc2c1=O)c1ccc(Cl)cc1,growth inhibition,[1]; at 1.2 µM,23%
same,growth inhibition,[1]; at 3.7 µM,15%
same,growth inhibition,[1]; at 11.0 µM,17%
same,growth inhibition,[1]; at 33.0 µM,54%
same,growth inhibition,[1]; at 100.0 µM,96% (active)
same,growth inhibition,[2]; at 1.2 µM,-1%
same,growth inhibition,[2]; at 3.7 µM,-11%
same,growth inhibition,[2]; at 11.0 µM,-2%
same,growth inhibition,[2]; at 33.0 µM,16%
same,growth inhibition,[2]; at 100.0 µM,27%
same,growth inhibition,[3]; at 1.2 µM,-4%
same,growth inhibition,[3]; at 3.7 µM,-19%
same,growth inhibition,[3]; at 11.0 µM,-17%
same,growth inhibition,[3]; at 33.0 µM,50%
same,growth inhibition,[3]; at 100.0 µM,94% (active)
same,growth inhibition,[4]; at 1.2 µM,26%
same,growth inhibition,[4]; at 3.7 µM,9%
same,growth inhibition,[4]; [16],-24%
same,growth inhibition,[4]; at 11.0 µM,31%
same,growth inhibition,[4]; at 33.0 µM,70% (active)
same,growth inhibition,[4]; [17],68%
same,growth inhibition,[4]; at 50.0 µM,66.5%
same,growth inhibition,[4]; at 100.0 µM,95% (active)
same,growth inhibition,[5]; at 1.2 µM,-15%
same,growth inhibition,[5]; at 3.7 µM,-24%
same,growth inhibition,[5]; [16],-3%
same,growth inhibition,[5]; at 11.0 µM,-1%
same,growth inhibition,[5]; at 33.0 µM,28%
same,growth inhibition,[5]; [17],9%
same,growth inhibition,[5]; at 50.0 µM,36.4%
same,growth inhibition,[5]; at 100.0 µM,93% (active)
same,growth inhibition,[6]; at 1.2 µM,-11%
same,growth inhibition,[6]; at 3.7 µM,-5%
same,growth inhibition,[6]; at 11.0 µM,-15%
same,growth inhibition,[6]; at 33.0 µM,76% (active)
same,growth inhibition,[6]; at 100.0 µM,91% (active)
same,growth inhibition,[7]; [16],0%
same,growth inhibition,[7]; [17],24%
same,growth inhibition,[7]; at 50.0 µM,56.5%
same,growth inhibition,[14]; at 1.2 µM,12%
same,growth inhibition,[14]; at 3.7 µM,-8%
same,growth inhibition,[14]; at 11.0 µM,-23%
same,growth inhibition,[14]; at 33.0 µM,12%
same,growth inhibition,[14]; at 100.0 µM,94% (active)
same,growth inhibition,[8]; [16],-20%
same,growth inhibition,[8]; [17],16%
same,growth inhibition,[8]; at 50.0 µM,49.5%
same,growth inhibition,[9]; at 1.2 µM,43%
same,growth inhibition,[9]; at 3.7 µM,52%
same,growth inhibition,[9]; [16],-19%
same,growth inhibition,[9]; at 11.0 µM,72% (active)
same,growth inhibition,[9]; at 33.0 µM,93% (active)
same,growth inhibition,[9]; [17],68%
same,growth inhibition,[9]; at 50.0 µM,68.7%
same,growth inhibition,[9]; at 100.0 µM,95% (active)
same,growth inhibition,[11]; at 1.2 µM,5%
same,growth inhibition,[11]; at 3.7 µM,1%
same,growth inhibition,[11]; at 11.0 µM,26%
same,growth inhibition,[11]; at 33.0 µM,69%
same,growth inhibition,[11]; at 100.0 µM,95% (active)
same,growth inhibition,[12]; at 1.2 µM,23%
same,growth inhibition,[12]; at 3.7 µM,19%
same,growth inhibition,[12]; at 11.0 µM,33%
same,growth inhibition,[12]; at 33.0 µM,78% (active)
same,growth inhibition,[12]; at 100.0 µM,96% (active)
same,growth inhibition,[13]; [16],-46%
same,growth inhibition,[13]; [17],68%
same,growth inhibition,[13]; at 50.0 µM,71.9% (active)
same,growth inhibition,[15]; at 1.2 µM,-2%
same,growth inhibition,[15]; at 3.7 µM,-2%
same,growth inhibition,[15]; at 11.0 µM,13%
same,growth inhibition,[15]; at 33.0 µM,70% (active)
same,growth inhibition,[15]; at 100.0 µM,95% (active)
